In the library only some 7.8% were active in any assay of this set; here they are far more common.
MARV entry inh: inhibitors of Marburg virus binding or cell entry. hit rate 1.8% among 300,000. Marburg virus pseudotyped entry inhibition, cell reporter. Potency, µM (titrated, usually from 37.8 µM), for the others: top-dose activity change, negative = inhibition, usual class: inhibitors; calls by dose curve; tested in HEK293 cells; also: potency is read from the fitted curve at half-maximal effect
HCMV inh: human cytomegalovirus inhibition; HFF cells, HCMV-luciferase reporter, 72 h; stronger effect = lower value; activity change, negative = inhibition, % at 57.5 µM; hit rate 4.5% among 410,000; in the data active = activity change below about -60%; inconclusive = no clear call, values can overlap the other calls; inactive = above about -39%
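Luciferase read-out from HCMV-luciferase-infected HFFs (MOI 1 PFU/cell) 72 h post infection at 37C; compounds added after 16 h cell attachment; activity normalized between buffer-only basal and Salinomycin (10uM) inhibitor controls.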
HCV inhibitor: HCV inhibition; Potency, µM (doses to about 41.8 µM), inactives show top-dose activity change, negative = inhibition, actives largely listed as inhibitors; hit rate 3.4% among 340,000; Huh7.5.1 HCVcc-Cre infection, luciferase reporter, 44 h; active = well fitted inhibition curve with a large enough effect; inconclusive = small, poorly fitted or top-dose-only effect, or another doubt; inactive = no such curve, though single readings can be large or run the other way; also: potency is read from the fitted curve at half-maximal effect
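Reporter virus HCVcc-Cre (~0.5 moi) infects cells exposed to compound; seeding density 1,000 cells/well with 4 h settling beforehand. Luminescence, 15 sec read, taken 44 h post-infection following a 15 min RT substrate incubation.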
LASV entry inh: inhibitors of Lassa virus binding or cell entry; Lassa virus pseudotype entry inhibition, cell reporter; Potency, µM (series often up to 37.9 µM), inactives show at the highest dose activity change, negative = inhibition, usual class: inhibitors; hit rate 1.2% among 300,000; AID 540256; calls by dose curve; tested in HEK293 cells; also: potency is read from the fitted curve at half-maximal effect; nearly all actives have a fitted effect of over 50% in size
Vaccinia Venus: inhibitors of vaccinia virus (Venus reporter); Vaccinia virus Venus reporter expression, fluorescence; Potency, µM (titrated, usually from 36.5 µM), without a hit: at the top dose activity change, negative = inhibition, usual class: inhibitors; hit rate 0.46% among 330,000; AID 720580; calls by dose curve; tested in A549 cells; also: potency is read from the fitted curve at half-maximal effect; nearly all actives have a fitted effect of over 30% in size
Vaccinia mCherry: inhibitors of vaccinia virus infection (mCherry reporter signal); Vaccinia virus mCherry reporter infection, fluorescence; Potency, µM (top dose mostly 36.5 µM), for the others: at the highest dose activity change, negative = inhibition, usual class: inhibitors; hit rate 0.63% among 310,000; calls by dose curve; tested in A549 cells; also: potency is read from the fitted curve at half-maximal effect; nearly all actives have a fitted effect of over 35% in size
An asterisk follows results filed as active; i = inactive; ? = inconclusive; . = no result given; [ ] = another dose, or the depositor's remark. % is scaled to controls: 0 for no effect and ±100 for the full control effect.

SMILES	MARV entry inh	HCMV inh	HCV inhibitor	LASV entry inh	Vaccinia Venus	Vaccinia mCherry
O=C(/C=C/c1ccco1)Nc1ccc(Cl)c(S(=O)(=O)N2CCOCC2)c1	.	-69.4*	10µM*	.	.	.
CN(C)CCCN(C(=O)c1cc(-c2cccs2)nc2ccccc12)c1nc2c(F)cccc2s1	11.2µM*	-8.5	12.3%	?	-28.0%	?
Cc1ccc(CNC(=O)CSc2nc3n[nH]c(C)c3c(=N)n2-c2ccccc2Cl)cc1	.	-3.8	.	5.3%[46.1 µM]	-2.6%	-5.8%
COc1ccc(CC(=O)Nc2cccc(-c3nnc(-c4cccc(C)c4)o3)c2)cc1OC	?	-17.2	6.31µM*	?	?	-6.9%[1.46 µM]
C=CCN1C(=O)/C(=C\c2ccc(OC(=O)c3ccco3)c(OC)c2)SC1=S	.	-29.5	-14.6%	.	i	237.2%
CC(C)Oc1ccccc1/C=N/NC(=O)c1ccccc1Cl	.	-32.2	-21.2%	.	.	.
Cc1ccc2nc(-c3ccc(Cl)c(NC(=O)COc4cccc(C)c4C)c3)oc2c1	?	-25.5	.	8.2%[46.1 µM]	-5.8%	-9.9%
CCOc1ccc(N2C(N)=NC(N)=NC2(C)C)cc1	?	-68.1*	2.8%	4.9%	?	-0.5%
Cc1ccc(S(=O)(=O)c2cn(Cc3cccc(F)c3)c3cc(N4CCCC4)c(F)cc3c2=O)cc1	.	7.0	.	-0.9%[46.1 µM]	0.4%	-11.8%
Cc1cccc(N2CCN(C(=O)c3ccc4c(c3)OCCO4)CC2C)c1 (stereo not given)	3.8%[46.1 µM]	-1.5	16.2%	-1.8%	-4.7%	i
Cc1ccc(N2CC(C(=O)N3CCCCC3)CC2=O)cc1C (stereo not given)	.	-61.5*	3.1%	.	.	.
O=S(Cc1ccc(Br)cc1)Cc1nnc(SCc2ccc(Cl)cc2)n1-c1ccccc1 (stereo not given)	?	-65.6*	6.31µM*	12.6µM*	?	i
C[C@H]1[C@@H](NC(=O)Nc2ccc(C(F)(F)F)cc2)CC[C@@]23CCCN2C(=O)CCC[C@@H]13	.	-27.3	.	.	.	.
CCC(=O)Nc1ccc(NC(=O)c2oc3ccccc3c2C)cc1	.	0.7	-16.8%	.	.	.
CCCc1ccc(Oc2c(-c3ccc(O)c(C)c3O)n[nH]c2C)cc1	?	1.1	?	?	.	.
Nc1c(C(=O)C2CC2)sc2nc(-c3ccccc3)cc(C(F)(F)F)c12	?	-77.1*	-26.0%	-14.0%	.	.
CC1=CC(C)(C)N(S(=O)(=O)c2ccc(F)cc2)c2ccccc21	?	-28.8	9.0%	-23.2%	?	-13.4%
CC(C)(C)OC(=O)[C@H](CCCCN)NC(=O)c1nc[nH]c1C(=O)N[C@@H](CCCCN)C(=O)OC(C)(C)C	.	-13.4	4.9%	.	-7.1%	-12.1%
CC(C)C[C@H](NC(=O)C1OC1C(=O)O)C(=O)NCCCCN=C(N)N (stereo not given in full)	4.11µM*	.	.	?	.	.
O=C(Nc1ccc2c(c1)CCC2)c1c(F)cccc1Cl	18.1%[46.1 µM]	-60.6*	9.8%	0.7%[46.1 µM]	-1.6%	i
COCCCNc1nc(-c2ccc(Cl)cc2)nc2ccccc12	11.2µM*	33.3	12.6µM*	?	-21.4%	-17.0%
Cc1cccn2c(=O)c3cc(C(=O)NCc4ccccc4Cl)sc3nc12	6.4%[46.1 µM]	9.5	.	-14.3%[46.1 µM]	-3.6%	5.7%
COc1ccc(-c2nc(SCC(=O)N3CCC(C)CC3)n[nH]2)cc1	.	14.0	.	3.16µM*	-12.7%	-20.3%
CC(=O)NCCNc1nc2c(-c3cccc(C)c3)nnn2c2ccccc12	.	-17.9	14.1µM*	.	.	.
CN(C)c1ccc(CNc2ncnc3sccc23)cc1	?	-82.0*	1.78µM*	3.55µM*	-17.5%	-24.0%
SMILES	MARV entry inh	HCMV inh	HCV inhibitor	LASV entry inh	Vaccinia Venus	Vaccinia mCherry
C[C@@H](c1ccccc1)N1C[C@H](COCc2ccccc2)Oc2cc(N3CC[C@@H](N(C)C)C3)ccc2S1(=O)=O	.	?	.	.	-26.5%	-17.6%
CCOC(=O)N1CCN(C(=O)c2ccc(-c3ccccc3OC)nc2N2CCC(N3CCCC(CO)C3)CC2)CC1 (stereo not given)	.	.	.	.	-5.1%	-8.9%
Cc1ccc(Cl)cc1NC(=S)NCCCSC1CCCCC1	?	-34.1	10µM*	?	-29.0%	-27.9%
O=C(CP(=O)(c1ccccc1)c1ccccc1)N/N=C/c1cc(Br)cc(Br)c1O	?	?	?	2.82µM*	-3.7%	-10.3%
Cc1ccc(C(c2c(NC(=O)c3ccco3)sc(C)c2C)N2CCOCC2)cc1 (stereo not given)	.	-12.9	.	.	-25.2%	-20.2%
Cc1c(C)n(C)c2ccc(C(=O)NCCc3ccc(Cl)cc3)cc12	.	0.0	.	15.5%[46.1 µM]	-2.3%	-12.4%
COc1ccc(NC(=O)/C=C/c2ccc(S(=O)(=O)N3CCOCC3)cc2)cc1	.	-18.8	-4.2%	.	.	.
CC(=NNC(=S)Nc1ccccc1Cl)c1ccccn1	?	-98.7*	?	0.251µM*	?	?
CN1C(=O)c2ccccc2Sc2ccc(NC(=O)Nc3ccccc3F)cc21	?	-2.2	.	-20.7%[46.1 µM]	-14.3%	-14.4%
C[C@H]1Cc2c(-c3ccccc3)nc3c(c2CO1)CN(C(=O)Nc1cccc(C#N)c1)CC3	-24.1%[14.2 µM]	.	.	.	.	.
CCOc1ccc(S(=O)(=O)N2CN(c3cccc(C(C)=O)c3)c3nc4ccccc4nc32)cc1	-11.2%	-71.4*	?	?	-6.9%	i
CC(C)c1cccc(-c2csc(C(O)c3ccc(F)cc3)n2)c1 (stereo not given)	.	-2.8	.	.	-23.9%	-9.4%
CCOC(=O)c1noc2ncnc(Nc3cccc(OC)c3)c12	.	-10.3	.	-11.7%[46.1 µM]	1.9%	-4.9%
Cc1ccc(Cl)cc1N1CCN(C(=O)c2ccc(CS(=O)c3ccccc3)o2)CC1 (stereo not given)	.	-20.3	.	?	-18.4%	-11.5%
CN(C)c1ccc(C(C(=O)NC2CCCCC2)N(Cc2ccco2)C(=O)c2snc(C(N)=O)c2N)cc1 (stereo not given)	3.55µM*	-74.5*	11.2µM*	12.6µM*	-5.9%	-14.6%
COc1cc(/C=N/NS(=O)(=O)c2ccc(C)cc2)ccc1OCc1cccc(C(=O)O)c1	?	57.3	29.1%	?	-8.6%	i
COc1ccc(CNC(=O)CCCc2cn(C)c3ccccc23)c(OC)c1	.	?	.	7.6%[46.1 µM]	-4.5%	-12.8%
COc1cccc(N2CCN(C(=O)c3cc(-c4ccccc4)nc4c3cnn4C(C)C)CC2)c1	.	0.0	11.2µM*	.	.	.
c1ccc(COc2ccc(-c3cc4nc(NCc5ccc6c(c5)OCO6)ccn4n3)cc2)cc1	.	-64.1*	.	.	-24.2%	?
Cc1ccc(S(=O)(=O)c2cc3c(=O)n4cccc(C)c4nc3n(C3CCCCC3)c2=N)cc1	8.5%[46.1 µM]	.	-15.2%	0.7%[46.1 µM]	5.0%	-7.6%
